# In PubChem BioAssay AID504523 (Broad Institute, 2011):
# Out of some 340,000 compounds screened, about 490 (0.14%) were called active. Cut-off read from the data, not from the text of the source: active = inhibition above about 12%; inconclusive = no clear call, values can overlap the other calls; inactive = below about 7.3%. This excerpt belongs to a sample that is enriched for actives.
# Biological target: Kelch-like ECH-associated protein 1 (Homo sapiens) (UniProt Q14145)
# Assay: Keap1-Nrf2 protein-protein interaction inhibitors, primary screen, biochemical, fluorescence polarization, single point (AID 504523);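 note: human Keap1 Kelch domain with fluorescein labeled Nrf2 9mer peptide probe; 0% = neutral control wells and 100% = peptide positive control; higher means more block of Keap1 binding to Nrf2 peptide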
# Conditions: Keap1 Kelch-Nrf2 peptide fluorescence polarization, 1536-well; at 9.4 µM; stronger effect = higher value
# Sequence of Kelch-like ECH-associated protein 1 (Homo sapiens) (Q14145 whole entry, looked up, the tested form may be a part): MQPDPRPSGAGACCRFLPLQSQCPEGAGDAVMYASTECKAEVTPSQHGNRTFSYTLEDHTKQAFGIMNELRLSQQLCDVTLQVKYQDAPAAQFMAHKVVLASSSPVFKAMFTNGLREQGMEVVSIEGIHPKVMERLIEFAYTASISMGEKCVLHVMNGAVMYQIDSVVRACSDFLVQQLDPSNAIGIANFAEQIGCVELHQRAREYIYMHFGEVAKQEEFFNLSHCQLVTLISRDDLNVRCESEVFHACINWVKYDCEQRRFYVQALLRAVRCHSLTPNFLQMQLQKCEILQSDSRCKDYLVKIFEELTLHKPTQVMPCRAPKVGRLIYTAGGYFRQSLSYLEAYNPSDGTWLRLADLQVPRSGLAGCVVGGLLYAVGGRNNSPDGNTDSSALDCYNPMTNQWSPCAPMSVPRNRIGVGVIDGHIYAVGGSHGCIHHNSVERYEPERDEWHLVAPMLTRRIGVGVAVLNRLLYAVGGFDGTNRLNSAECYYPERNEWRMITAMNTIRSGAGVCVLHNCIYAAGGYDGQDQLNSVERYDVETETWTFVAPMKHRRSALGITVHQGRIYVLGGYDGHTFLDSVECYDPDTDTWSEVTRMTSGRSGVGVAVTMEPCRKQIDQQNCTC
row,SMILES,inhibition
1,O=C1c2cccc3c([N+](=O)[O-])ccc(c23)C(=O)N1CC1CCCO1 (configuration not stated),-6.02% (inactive)
2,CCCCNC(=O)C1CCCN(S(=O)(=O)c2ccc(S(=O)(=O)NCC(C)C)cc2)C1 (configuration not stated),-0.397% (inactive)
3,CN(C)c1ccc(C(=S)N2CCN(C(=S)Nc3ccc(Cl)cc3)CC2)cc1,1.08% (inactive)
4,CCOC(=O)c1c(C)n(C)c2ccc(OC)c(NC(=O)CN3CCC4(CC3)OCCO4)c12,-2.53% (inactive)
5,O=C1C(=O)N(CCN2CCOCC2)C(c2ccccn2)/C1=C(/O)c1ccc(Cl)cc1 (configuration not stated),-6.66% (inactive)
6,COc1ccc(S(=O)(=O)n2nc(C)c(S(=O)(=O)N3CCOCC3)c2C)cc1,-1.09% (inactive)
7,O=C(Cc1ccc(Cl)cc1)NCc1nc(-c2ccccc2)no1,-0.917% (inactive)
8,Cc1ccc2nc(NC(=O)C3CSC4(C)CCC(=O)N34)sc2c1 (configuration not stated),-0.772% (inactive)
9,O=C1CC(Cc2ccc(Cl)cc2)C(=O)N1c1cc(Cl)ccn1 (configuration not stated),40.7% (active)
10,Cc1ccc(CC2CC(=O)N(c3nc(C)cc(C)n3)C2=O)cc1 (configuration not stated),1.11% (inactive)
11,Cc1nn(C)cc1N1C(=O)c2cccc3c(N)ccc(c23)C1=O,71% (active)
12,CC(=O)NS(=O)(=O)c1ccc2c(c1)Cc1cc(S(=O)(=O)NC(C)=O)ccc1-2,-4.15% (inactive)
13,O=C(NNc1c2ccccc2nc2ccccc12)c1cc2ccccc2cc1O,-0.162% (inactive)
14,COc1cccc(NC(=O)CN(C)C(C)C(=O)Nc2ccc(C#N)cc2)c1 (configuration not stated),4.55% (inactive)
15,c1ccc(-c2cn3c(n2)CCc2ccc4cccnc4c2-3)cc1,0.967% (inactive)
16,S=C(Nc1cccnc1)Nc1ccccn1,0.955% (inactive)
17,N#CCc1c[nH]c2ccc([N+](=O)[O-])cc12,0.344% (inactive)
18,NC(=O)c1ccccc1N=Cc1ccc2ccccc2c1,-5.11% (inactive)
19,CCOc1cc(CNCc2ccccn2)ccc1OCC(=O)NC(C)(C)C,-3.19% (inactive)
20,CCOC(=O)C1(Cc2ccccc2C)CCCN(S(C)(=O)=O)C1 (configuration not stated),-4.08% (inactive)
21,Cc1ccc2c(c1)N(CC(=O)N1CCC(C)CC1)C(=O)c1cccnc1O2,-0.762% (inactive)
22,N#Cc1cccc(CSc2ncnc(N)n2)c1,-4.01% (inactive)
23,COCCOC(=O)c1sc(=S)n(CCOC)c1N,-0.978% (inactive)
24,COC(=O)C1=C(C)NC2=C(C(=O)c3ccccc32)C1c1ccc(-c2ccc(C(=O)O)cc2)o1 (configuration not stated),-21.3% (inactive)
25,CC1(C)C(C=C(Cl)Cl)C1C(=O)NC(O)C(=O)c1ccccc1 (configuration not stated),1.65% (inactive)
26,Cc1ccc(Nc2cc(C)nc3c(C)ccc([N+](=O)[O-])c23)cc1,-0.384% (inactive)
27,Cc1nonc1C1CCCN1Cc1nc(-c2ccc(F)cc2F)oc1C (configuration not stated),-5.07% (inactive)
